The full data set covers some 7,900 targets. This sample favours those with a hit. About 0.6% of all pairs of compound and target were hits.

UniProt Q9BVV7, sequence (Q9BVV7 whole entry, looked up): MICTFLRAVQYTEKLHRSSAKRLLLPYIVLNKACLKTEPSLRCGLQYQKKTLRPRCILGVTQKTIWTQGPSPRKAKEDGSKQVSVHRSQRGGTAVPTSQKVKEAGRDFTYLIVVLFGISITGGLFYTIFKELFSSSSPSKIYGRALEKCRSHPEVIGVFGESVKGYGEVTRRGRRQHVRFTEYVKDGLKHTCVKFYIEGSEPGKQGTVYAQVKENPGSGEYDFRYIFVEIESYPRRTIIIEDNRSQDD
UniProt Q99523, sequence (Q99523 whole entry, looked up): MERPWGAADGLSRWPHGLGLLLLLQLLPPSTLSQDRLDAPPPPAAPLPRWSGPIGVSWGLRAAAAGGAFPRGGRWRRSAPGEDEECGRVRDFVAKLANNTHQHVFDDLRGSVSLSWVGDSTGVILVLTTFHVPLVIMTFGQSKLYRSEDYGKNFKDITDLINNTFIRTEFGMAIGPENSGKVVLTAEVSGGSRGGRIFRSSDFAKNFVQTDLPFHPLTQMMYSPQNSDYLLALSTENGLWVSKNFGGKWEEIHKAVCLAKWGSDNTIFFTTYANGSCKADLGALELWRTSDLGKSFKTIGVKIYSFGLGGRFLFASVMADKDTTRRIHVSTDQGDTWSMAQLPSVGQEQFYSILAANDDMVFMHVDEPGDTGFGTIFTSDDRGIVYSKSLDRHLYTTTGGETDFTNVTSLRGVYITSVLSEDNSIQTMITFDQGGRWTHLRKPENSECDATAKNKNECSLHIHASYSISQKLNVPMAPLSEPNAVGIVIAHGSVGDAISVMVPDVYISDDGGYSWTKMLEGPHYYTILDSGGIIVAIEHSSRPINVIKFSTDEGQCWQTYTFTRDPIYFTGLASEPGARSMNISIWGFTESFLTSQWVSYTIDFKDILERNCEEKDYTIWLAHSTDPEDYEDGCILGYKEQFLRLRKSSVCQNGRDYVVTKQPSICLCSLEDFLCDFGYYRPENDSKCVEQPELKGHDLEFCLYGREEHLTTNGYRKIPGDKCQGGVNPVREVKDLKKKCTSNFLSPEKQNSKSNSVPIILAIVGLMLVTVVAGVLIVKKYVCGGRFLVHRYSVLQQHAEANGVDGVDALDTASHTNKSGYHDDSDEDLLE
UniProt Q01130, sequence (Q01130 whole entry, looked up): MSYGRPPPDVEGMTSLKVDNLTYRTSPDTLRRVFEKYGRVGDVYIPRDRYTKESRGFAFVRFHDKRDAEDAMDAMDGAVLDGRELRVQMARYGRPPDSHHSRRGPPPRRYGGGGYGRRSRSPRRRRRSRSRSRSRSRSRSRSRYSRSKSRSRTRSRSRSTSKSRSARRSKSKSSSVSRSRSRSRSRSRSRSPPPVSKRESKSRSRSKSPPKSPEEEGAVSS
UniProt Q9Y4R8, sequence (Q9Y4R8 whole entry, looked up): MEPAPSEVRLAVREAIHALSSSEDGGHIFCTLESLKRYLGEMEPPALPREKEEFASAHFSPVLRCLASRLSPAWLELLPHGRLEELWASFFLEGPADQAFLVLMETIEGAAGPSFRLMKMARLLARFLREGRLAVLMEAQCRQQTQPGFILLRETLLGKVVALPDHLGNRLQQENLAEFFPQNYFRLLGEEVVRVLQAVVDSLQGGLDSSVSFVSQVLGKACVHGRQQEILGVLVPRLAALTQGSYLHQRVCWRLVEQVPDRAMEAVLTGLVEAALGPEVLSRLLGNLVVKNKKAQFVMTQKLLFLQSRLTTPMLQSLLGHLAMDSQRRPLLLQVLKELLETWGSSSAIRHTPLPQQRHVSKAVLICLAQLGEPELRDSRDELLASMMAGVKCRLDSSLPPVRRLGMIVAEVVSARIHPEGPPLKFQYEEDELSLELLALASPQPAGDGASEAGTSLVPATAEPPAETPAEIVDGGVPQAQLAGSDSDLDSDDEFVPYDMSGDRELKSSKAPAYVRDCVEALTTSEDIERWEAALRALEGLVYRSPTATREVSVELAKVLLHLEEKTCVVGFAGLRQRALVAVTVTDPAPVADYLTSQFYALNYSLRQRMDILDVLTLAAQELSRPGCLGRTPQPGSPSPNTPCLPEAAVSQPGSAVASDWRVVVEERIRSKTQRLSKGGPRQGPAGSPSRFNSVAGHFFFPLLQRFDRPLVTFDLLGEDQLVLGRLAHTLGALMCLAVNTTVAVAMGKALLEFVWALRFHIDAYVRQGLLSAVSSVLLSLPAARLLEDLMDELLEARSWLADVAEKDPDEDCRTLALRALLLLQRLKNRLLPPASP
UniProt Q9Y5B9, sequence (Q9Y5B9 whole entry, looked up): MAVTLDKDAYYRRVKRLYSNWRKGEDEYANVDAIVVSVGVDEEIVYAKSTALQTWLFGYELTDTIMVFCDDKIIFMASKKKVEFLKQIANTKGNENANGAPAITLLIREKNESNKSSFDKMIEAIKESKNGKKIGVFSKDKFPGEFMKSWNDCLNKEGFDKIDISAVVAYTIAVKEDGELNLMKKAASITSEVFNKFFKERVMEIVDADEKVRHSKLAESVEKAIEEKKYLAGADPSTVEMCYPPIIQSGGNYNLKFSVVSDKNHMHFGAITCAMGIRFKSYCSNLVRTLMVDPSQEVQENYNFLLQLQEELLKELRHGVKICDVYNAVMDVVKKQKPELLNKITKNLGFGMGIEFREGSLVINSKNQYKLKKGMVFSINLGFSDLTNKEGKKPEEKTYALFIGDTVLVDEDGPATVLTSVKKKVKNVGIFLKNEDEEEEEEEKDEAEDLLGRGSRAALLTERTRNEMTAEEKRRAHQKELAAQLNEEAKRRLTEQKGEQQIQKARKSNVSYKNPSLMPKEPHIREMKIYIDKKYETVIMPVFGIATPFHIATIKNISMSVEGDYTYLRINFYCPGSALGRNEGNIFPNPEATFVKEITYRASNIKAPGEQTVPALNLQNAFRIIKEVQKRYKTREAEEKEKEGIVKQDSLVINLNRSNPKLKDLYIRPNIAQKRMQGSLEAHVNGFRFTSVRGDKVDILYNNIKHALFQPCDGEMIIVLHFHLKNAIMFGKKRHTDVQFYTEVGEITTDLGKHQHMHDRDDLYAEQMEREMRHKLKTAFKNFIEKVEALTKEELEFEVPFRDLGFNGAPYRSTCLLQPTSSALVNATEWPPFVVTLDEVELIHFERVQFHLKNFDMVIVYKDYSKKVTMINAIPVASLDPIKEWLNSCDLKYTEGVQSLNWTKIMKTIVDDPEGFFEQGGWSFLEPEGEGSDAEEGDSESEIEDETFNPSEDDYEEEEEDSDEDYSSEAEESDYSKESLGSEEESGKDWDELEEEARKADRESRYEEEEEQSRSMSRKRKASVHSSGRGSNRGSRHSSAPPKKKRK
UniProt P35270, sequence (P35270 whole entry, looked up): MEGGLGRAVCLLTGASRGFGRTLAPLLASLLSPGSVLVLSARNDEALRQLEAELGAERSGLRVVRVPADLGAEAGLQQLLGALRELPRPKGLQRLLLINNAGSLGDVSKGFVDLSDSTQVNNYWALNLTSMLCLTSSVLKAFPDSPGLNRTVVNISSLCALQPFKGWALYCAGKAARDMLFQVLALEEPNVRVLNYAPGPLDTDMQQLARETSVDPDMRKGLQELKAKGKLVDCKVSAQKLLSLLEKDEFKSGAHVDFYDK
UniProt Q9Y5J6, sequence (Q9Y5J6 whole entry, looked up): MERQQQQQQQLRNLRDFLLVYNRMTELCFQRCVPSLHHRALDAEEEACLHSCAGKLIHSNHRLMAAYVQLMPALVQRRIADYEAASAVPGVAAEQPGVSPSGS
UniProt Q6XR72, sequence (Q6XR72 whole entry, looked up): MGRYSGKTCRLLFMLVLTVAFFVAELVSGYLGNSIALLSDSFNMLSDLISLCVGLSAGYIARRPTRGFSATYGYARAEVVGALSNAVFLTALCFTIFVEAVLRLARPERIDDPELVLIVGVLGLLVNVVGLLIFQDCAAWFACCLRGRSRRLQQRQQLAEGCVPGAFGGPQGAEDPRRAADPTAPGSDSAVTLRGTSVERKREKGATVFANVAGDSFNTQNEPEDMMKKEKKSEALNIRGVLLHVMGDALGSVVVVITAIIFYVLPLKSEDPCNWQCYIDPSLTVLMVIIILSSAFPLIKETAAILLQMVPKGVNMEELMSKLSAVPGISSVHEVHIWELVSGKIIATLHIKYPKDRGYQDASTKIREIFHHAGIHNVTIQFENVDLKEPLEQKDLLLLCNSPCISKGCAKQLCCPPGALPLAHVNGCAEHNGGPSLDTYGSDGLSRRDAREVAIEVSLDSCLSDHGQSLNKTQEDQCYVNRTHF
UniProt Q8NBW4, sequence (Q8NBW4 whole entry, looked up): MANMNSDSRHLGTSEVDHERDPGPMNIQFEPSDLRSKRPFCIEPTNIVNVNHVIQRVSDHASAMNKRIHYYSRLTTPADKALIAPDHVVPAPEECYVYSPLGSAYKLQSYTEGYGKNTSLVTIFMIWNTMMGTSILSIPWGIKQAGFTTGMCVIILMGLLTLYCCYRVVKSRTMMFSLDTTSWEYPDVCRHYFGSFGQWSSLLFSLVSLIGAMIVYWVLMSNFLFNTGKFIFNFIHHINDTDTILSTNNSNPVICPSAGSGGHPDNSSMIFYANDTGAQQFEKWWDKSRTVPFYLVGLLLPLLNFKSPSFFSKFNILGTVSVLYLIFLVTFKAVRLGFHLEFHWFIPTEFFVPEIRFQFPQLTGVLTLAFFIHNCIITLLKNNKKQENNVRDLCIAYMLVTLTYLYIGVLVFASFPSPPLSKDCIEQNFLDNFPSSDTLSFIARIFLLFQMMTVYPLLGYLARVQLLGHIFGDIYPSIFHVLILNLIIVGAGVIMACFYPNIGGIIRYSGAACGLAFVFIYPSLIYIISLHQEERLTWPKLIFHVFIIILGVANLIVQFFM
UniProt O00193, sequence (O00193 whole entry, looked up): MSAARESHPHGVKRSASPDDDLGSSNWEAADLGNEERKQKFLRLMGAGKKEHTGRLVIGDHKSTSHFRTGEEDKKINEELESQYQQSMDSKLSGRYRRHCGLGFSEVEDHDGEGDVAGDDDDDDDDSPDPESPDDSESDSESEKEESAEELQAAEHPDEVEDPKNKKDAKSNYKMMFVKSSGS
UniProt Q8N5G0, sequence (Q8N5G0 whole entry, looked up): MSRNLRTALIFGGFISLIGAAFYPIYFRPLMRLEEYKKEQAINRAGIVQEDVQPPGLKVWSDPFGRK

Compound in the assay: Cc1sc2c(c1C)C(c1ccc(Cl)cc1)=N[C@@H](CC(=O)OC(C)(C)C)c1nnc(C)n1-2
Put plainly: log2 fold change, soluble protein after heating vs DMSO (PISA); higher = thermal stabilisation; K562 cells, 10 uM, 30 min; active = over 0.2 and 3.5 SD of the protein, either way, in both replicates (recomputed). In short, it runs like this: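 Aliquots of K562 cells (2×10^6 cells/mL) treated with 10 μM compound for 30 min were heated for 3 min over 48°C-58°C. After pooling and extraction in PBS with 0.5% NP-40 at 4°C, soluble protein from a 21,000xg, 90 min spin was quantified by TMTpro 16plex LC-MS/MS with channel sums equalised. Thermal stability is expressed against control samples, from duplicates, as a log2 fold change.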
As for SLC25A42 (UniProt Q86VD7), the log2 fold change is -0.005 (inactive). With TELO2 (UniProt Q9Y4R8) the figure was 0.039 (inactive); with ST3GAL2 (UniProt Q16842), 0.005 (inactive). On to TBC1D5 isoform 2 (UniProt Q92609), for which the log2 fold change was 0.003 (inactive). Then SRSF2 (UniProt Q01130), with 0.061 (inactive). Regarding TIMM10B (UniProt Q9Y5J6), the log2 fold change is 0.066 (inactive). Then TBC1D23 (UniProt Q9NUY8), with -0.003 (inactive); and STOM (UniProt P27105), with -0.021 (inactive). With SLC30A10 (UniProt Q6XR72) the figure was -0.003 (inactive); with TLK2 isoform 2 (UniProt Q86UE8), -0.007 (inactive); with TATDN2 (UniProt Q93075), 0.069 (inactive).

For the target SLC6A6 (UniProt P31641), the log2 fold change is 0.018 (inactive). Then SLC38A2 (UniProt Q96QD8), with -0.028 (inactive).

Regarding SMIM20 isoform 2 (UniProt Q8N5G0), the log2 fold change was -0.125 (inactive). With TMBIM6 isoform 2 (UniProt P55061) the figure was -0.03 (inactive).

SLC38A9 (UniProt Q8NBW4): the log2 fold change is -0.014 (inactive).

On to SORT1 (UniProt Q99523), for which the log2 fold change was 0.027 (inactive). Regarding STK38L (UniProt Q9Y2H1), the log2 fold change is 0.07 (inactive). Regarding TK1 (UniProt K7ERV3), the log2 fold change is 0.029 (inactive). With SMAP (UniProt O00193) the figure was -0.039 (inactive); with STRN (UniProt O43815), -0.108 (inactive); with SLC39A11 (UniProt Q8N1S5), -0.323 (inactive). In the case of SMC5 (UniProt Q8IY18), the log2 fold change is -0.028 (inactive). Then TIMM21 (UniProt Q9BVV7), with 0.004 (inactive); and SURF1 (UniProt Q15526), with -0.101 (inactive); and SNRNP40 (UniProt Q96DI7), with 0.071 (inactive). With STK39 (UniProt Q9UEW8) the figure was -0.026 (inactive); with SYMPK (UniProt Q92797), -0.006 (inactive); with SRRM2 (UniProt Q9UQ35), 0.05 (inactive).

As for TGFBR1 isoform 2 (UniProt P36897), the log2 fold change is -0.029 (inactive). With SRSF6 (UniProt Q13247) the figure was 0.217 (inactive). Turning to TM9SF2 (UniProt Q99805), the log2 fold change is -0.044 (inactive). With STK26 (UniProt Q9P289) the figure was 0.004 (inactive). With SNRNP27 (UniProt Q8WVK2) the figure was 0.023 (inactive); with SUPT16H (UniProt Q9Y5B9), -0.106 (inactive). With SMDT1 (UniProt Q9H4I9) the figure was -0.019 (inactive); with SPR (UniProt P35270), -0.058 (inactive); with SMPD4 isoform 2 (UniProt Q9NXE4), -0.061 (inactive).

For the origin of these results see the supplement of paper PMC10849652.
